From PubChem BioAssay (NCATS)
A number with no mark means an inactive call. Records with an inconclusive call do not appear. A call without a number means that no potency is given here. Calls of active or inactive are those of the source. The call rests on the fitted dose curve; in most records, active means well fitted curve in the direction sought with a large enough effect; inconclusive means small, poorly fitted or top-dose-only effect, or another doubt; inactive means no such curve, though single readings can be large; an effect the other way counts as inactive or inconclusive.

Assays:
[1] = molecular target: Glutathione peroxidase 1 (Homo sapiens) (UniProt P07203); test: Primary qHTS Assay for Inhibitors of Recombinant Selenoprotein Glutathione Peroxidase 1 (GPX1) (AID 1845191); further: nearly all actives have a fitted effect of over 65% in size
Sequence of Glutathione peroxidase 1 (Homo sapiens) (P07203 whole entry, looked up): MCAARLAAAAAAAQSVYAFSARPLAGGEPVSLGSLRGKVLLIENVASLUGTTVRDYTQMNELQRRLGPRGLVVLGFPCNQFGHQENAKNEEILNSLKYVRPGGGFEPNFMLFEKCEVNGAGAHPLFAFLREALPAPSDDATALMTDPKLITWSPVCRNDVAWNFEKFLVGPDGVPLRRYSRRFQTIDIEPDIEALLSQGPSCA
How it was run: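 Recombinant GPX1 (10 nM final) was preincubated with compound for 30 min at room temperature, then reacted with 1 mM GSH, 0.5 mM CHP, 0.5 mM NADPH and 100 nM glutathione reductase; NADPH fluorescence (340/450 nm) was read at 0 and 15 min.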

[2] = molecular target: Luciferin 4-monooxygenase (Photinus pyralis) (UniProt P08659); test: Primary firefly luciferase (FLuc) qHTS assay for identification of artifact compounds. (AID 1845220); further: nearly all actives have a fitted effect of over 60% in size; further: potency means the concentration at half of the fitted maximal effect; on activity change, negative = inhibition: series mostly up to about 54 µM
How it was run: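 In this counter-screen for luciferase artifacts, test compounds met substrate (10 uM each luciferin and ATP) before 10 nM enzyme started the reaction. Light output was measured 5 min later.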

[3] = Primary fluorescence-based thiol-reactive (MSTI) qHTS assay for identification of artifact compounds. (AID 1845221); further: nearly all actives have a fitted effect of over 65% in size; further: potency means the concentration at half of the fitted maximal effect
How it was run: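 Curve-fitted percent inhibition (4-parameter Hill) derived from fluorescence, Ex 525/Em 598 nm, scaled with Acetyl-MSTI and MSTI; 1 h incubation at room temperature.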

[4] = test system: Nanoluciferase (engineered Oplophorus gracilirostris luciferase); test: Primary Nanoluciferase (NLuc) qHTS assay for identification of artifact compounds. (AID 1845222); further: potency means the concentration at half of the fitted maximal effect;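 on activity, negative = inhibition: NLuc secreted into diluted conditioned medium of S16 cells; series mostly up to about 54 µM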
How it was run: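 Using secreted nanoluciferase in S16 culture medium (0.22 um filtered, 1:55 dilution), compounds were preincubated 15 min at RT. Signal was generated with Nano-Glo reagent (1:100) over 5 min.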

[5] = molecular target: Phospholipid hydroperoxide glutathione peroxidase GPX4 (Homo sapiens) (UniProt P36969); test: Primary qHTS Assay for Inhibitors of Recombinant Selenoprotein Glutathione Peroxidase 4 (GPX4) (AID 1845192); further: nearly all actives have a fitted effect of over 65% in size; on activity change, negative = inhibition: series mostly up to about 50 µM
Sequence of Phospholipid hydroperoxide glutathione peroxidase GPX4 (Homo sapiens) (P36969 whole entry, looked up): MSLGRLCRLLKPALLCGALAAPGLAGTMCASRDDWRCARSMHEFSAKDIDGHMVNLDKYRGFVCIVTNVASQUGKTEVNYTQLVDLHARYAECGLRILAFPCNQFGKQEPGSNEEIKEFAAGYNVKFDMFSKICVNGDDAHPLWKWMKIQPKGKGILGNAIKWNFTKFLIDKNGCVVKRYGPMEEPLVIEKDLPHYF
How it was run: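 GR-coupled readout: 100 nM GR, 1 mM GSH, 0.5 mM NADPH; NADPH fluorescence (ex 340/em 450 nm) read at t=0 and after 15 min RT. GPX4 200 nM, preincubated 30 min with compound; substrate 0.5 mM CHP.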

| SMILES | Potency [1] | Potency [2] | Potency [3] | Potency [4] | Potency [5] | activity change, negative = inhibition [2] | activity, negative = inhibition [4] |
| --- | --- | --- | --- | --- | --- | --- | --- |
| CC(=O)N[C@H]1[C@H](O[C@H]2CC[C@]3(C)C4CC=C5[C@@H]6CC(C)(C)CC[C@]6(C(=O)O)[C@H](O)C[C@@]5(C)[C@]4(C)CC[C@H]3C2(C)C)O[C@H](CO)[C@@H](O)[C@@H]1O (some centres not stated) | inactive | inactive | inactive | inactive |  |  |  |
| COc1c2ccoc2nc2c(OC)c(O[C@@H]3O[C@@H](C)[C@H](O)[C@@H](O[C@@H]4O[C@H](CO)[C@@H](O)[C@H](O)[C@H]4O)[C@H]3OC(C)=O)ccc12 | inactive | inactive | inactive | inactive |  |  |  |
| C/C=C(\C)C(=O)OCC1OC(OCC2OC(OC3(CO)OC(CO)C(O)C3O)C(O)C(O)C2O)C(O)C(O)C1O (configuration not stated) | inactive | inactive |  | inactive |  |  |  |
| CC(CNS(=O)(=O)C(C)C)c1ccc(-c2ccc(C#N)cc2)cc1 (configuration not stated) | inactive | inactive | inactive | inactive |  |  |  |
| N#CC1C(=O)N=C(c2cc(Cl)ccc2O)C=C1c1cc(OCc2ccccc2)cc(OCc2ccccc2)c1 (configuration not stated) | inactive | inactive | inactive | inactive |  |  |  |
| CC(C)=CCc1c(O)cc2oc3cc(C)cc(O)c3c2c1C | inactive | 12 µM (active) | 4.74 µM (active) | inactive |  |  |  |
| C=C(C(=O)OC)[C@]12O[C@@](C)(CC[C@@]3(O)/C(=C\C)C(=O)O[C@]3(C)C[C@@H]1OC(=O)C(CO)CN1CCCC1C(=O)O)CC2=O (some centres not stated) | inactive | inactive |  | inactive |  |  |  |
| CCC(C)/C=C(C)/C=C/C1=CC2=C(Cl)C(=O)C(C)(OC(C)=O)C(=O)C2=CN1C(CCCN=C(N)N)C(=O)O (configuration not stated) | inactive | inactive | 1.03 µM (active) | inactive |  |  |  |
| CC1=C(CO)CC(C(C)C2CCC3C4CC=C5CC(OC6OC(COC7OC(CO)C(O)C(O)C7O)C(O)C(O)C6O)CC(O)C5(C)C4CCC23C)OC1=O (configuration not stated) | inactive | inactive | inactive | inactive |  |  |  |
| COc1cc(CCCO)ccc1O[C@@H]1O[C@H](CO)[C@@H](O)[C@H](O)[C@H]1O | inactive | inactive | 16.5 µM (active) | inactive |  |  |  |
| O=C(/C=C/c1ccc(O)c(O)c1)O[C@H]1[C@@H]2C=CO[C@@H](O[C@@H]3O[C@H](CO)[C@@H](O)[C@H](O)[C@H]3O)[C@@H]2[C@@]2(CO)O[C@@H]12 | inactive | inactive | 2.07 µM (active) | inactive |  |  |  |
| COc1ccc2c(c1)C=C1Cn3c-2c(C2CCCCC2)c2ccc(cc23)C(=O)NS(=O)(=O)N(C)CCOCCN(C)C1=O | inactive | inactive | inactive | inactive |  |  |  |
| C=C1C(O)CCC2(C)CC3(OC)OC(=O)C(C)=C3CC12 (configuration not stated) | inactive | inactive | inactive | inactive |  |  |  |
| CC1=CC(=O)CC(C)(C)C1CCC(C)O[C@@H]1O[C@H](CO)[C@@H](O)[C@H](O)[C@H]1O (some centres not stated) | inactive | inactive | 9.27 µM (active) | inactive |  |  |  |
| C=Cc1cc2oc(-c3ccc(O)c(F)c3)nc2cc1O |  |  |  | inactive |  |  |  |
| COc1cc(/C=C/c2ccccc2)c(C(=O)O)c(O)c1CC=C(C)C |  | inactive |  | 13.2 µM (active) | inactive |  |  |
| O=C(O)c1ccncc1Nc1nn(CCN2CCC(F)(F)CC2)c2ccc(F)cc12 |  | inactive | 1.34 µM (active) | inactive | inactive |  |  |
| COc1cc(O)c2c(c1Cl)CC(C)OC2=O (configuration not stated) |  | inactive | inactive | inactive | inactive |  |  |
| Cc1sc(C)c(C(=O)NC2(c3ccc(C(=O)O)cc3)CC2)c1Cc1ccc(C(F)(F)F)cc1 |  | inactive | inactive | 4.78 µM (active) | inactive |  |  |
| COc1ccc(-n2[nH]c3c(cnc4ccccc43)c2=O)cc1 |  | inactive | 4.74 µM (active) | inactive | inactive |  |  |
| CCc1cc(CC[C@]2(C3CCCC3)CC(O)=C(Cc3nc4nc(C)cc(C)n4n3)C(=O)O2)cc(CC)n1 |  | inactive | inactive | inactive | inactive |  |  |
| C=CCc1cc(OC)c(OC(C)C(O)c2ccc(O)c(OC)c2)c(OC)c1 (configuration not stated) |  | inactive |  | inactive | inactive |  |  |
| C[C@H]1[C@H](C)CC[C@]2(C(=O)OC3OC(CO)C(O)C(O)C3O)CC[C@]3(C(=O)O)C(=CCC4[C@@]5(C)CC[C@H](O[C@@H]6O[C@@H](C)[C@H](OC7OC(CO)C(O)C(O)C7O)[C@@H](O)[C@H]6O)C(C)(C)C5CC[C@]43C)[C@H]12 (some centres not stated) |  |  |  |  | inactive | -5.72% [at 11.6 µM] | 1.44% [at 11.6 µM] |
| CC(=O)Nc1cccc2c1c(Sc1ccc(Cl)cc1)c(C)n2CC(=O)O |  | inactive |  | 10.7 µM (active) | inactive |  |  |
